From PubChem BioAssay

Assay: FRG1 expression reporter modulators in myotubes – cell-based, C2C12 myotubes, firefly/Renilla luciferase, luminescence, FRG1 inhibition for FSHD, primary screen (AID 1084)
Settings: FRG1 promoter luciferase, higher = more signal, called active from +8 up or from −8 down

z-score, inactive:
COc1ccc(COC(=O)NN=C2C[C@@H](O)[C@@H](O)[C@@H]3[C@@H]4C(=O)N(C[C@@H]5CCCO5)C(=O)[C@@H]4CC[C@H]23)cc1 -0.249
CCOC(=O)[C@H](Cc1ccccc1)NC(=O)CCC1CC(OC(=O)NCCc2ccc(F)cc2)CC2(CCCC(COC(=O)NCCC(C)C)O2)O1 (some centres not stated) -0.214
COC(=O)CC=C[C@@H](C)[C@@H](C=NOC[C@@H](O)[C@H]1O[C@@H]2OC(C)(C)O[C@@H]2[C@H]1O)OC 0.195
C[C@]12CCC3c4ccc(OCC5CO5)cc4CCC3C1CC[C@@H]2O (some centres not stated) 1.05
CCOC(=O)CCN1C(=O)[C@H]2[C@H]3[C@H](O)[C@H](O)CC(=NO[C@@H]4O[C@H](CO)[C@@H](O)[C@H](O)[C@H]4O)[C@@H]3CC[C@H]2C1=O -0.389
CC(CCN1CCCCc2nc(C)c(C)cc21)=NO[C@H](C)c1cn([C@@H]2COC[C@H]2O)nn1 0.227
COc1ccc(COC(=O)NN=C2C[C@@H](O)[C@@H](O)[C@@H]3[C@@H]4C(=O)N(c5cccc(Oc6ccccc6)c5)C(=O)[C@@H]4CC[C@H]23)cc1 0.632
CC=CC1=C(CO)[C@H](O)[C@H]2O[C@H]2[C@@H]1O 0.746
CC1(C)O[C@H]2OC([C@H](O)CON3C(=O)c4ccccc4C3=O)[C@H](O)[C@H]2O1 (some centres not stated) 0.516
CCOC(=O)NN=C1C[C@@H](O)[C@@H](O)[C@@H]2[C@@H]3C(=O)N(CC)C(=O)[C@@H]3CC[C@H]12 -0.323
CC(=O)OC[C@H]1O[C@@H](ON=C(C)CCC(=O)OC[C@H]2O[C@H](C#Cc3ccccc3)C=C[C@@H]2Oc2ccc(C)cc2)[C@H](OC(C)=O)[C@@H](OC(C)=O)[C@@H]1OC(C)=O 0.66
Cc1cc2c(nc1C)CCCCN2CC(O)CN1CCCc2nc(-c3ccc(Br)cc3)ccc21 (configuration not stated) 2.29
CCOC(=O)CCN1C(=O)[C@H]2[C@H]3[C@H](O)[C@H](O)CC(=NOCC=C(C)CCC=C(C)C)[C@@H]3CC[C@H]2C1=O -0.594
CC(=O)OC[C@H]1O[C@@H](ON=C(C)CCN2CCCCc3nc(C)c(C)cc32)[C@H](OC(C)=O)[C@@H](OC(C)=O)[C@@H]1OC(C)=O 0.694
CC(=O)OC[C@H]1O[C@H](CCON=C(C)C)C=C[C@@H]1OC(C)=O 0.2
CCCNC(=O)OC[C@H]1O[C@H](CCON=C[C@@H](NS(=O)(=O)c2ccc(C)cc2)[C@H](C)C=CCC(=O)OC)C=C[C@@H]1Oc1ccc(OC)cc1 -0.122
CCCC[C@H]1CN2[C@@H](CC[C@@H](C)[C@@H]2c2ccc(Br)cc2)C(=O)O1 -0.374
CCC1=NOC(CCC2CC(OC(=O)NCc3cccc4c3OCO4)CC3(CCCC(COC(=O)NCCc4ccc(Cl)cc4)O3)O2)C1 (configuration not stated) 1.24
COc1ccc(O[C@H]2C=C[C@@H](C#Cc3ccccc3)O[C@@H]2CO)cc1 -1.37
CC(C)CON=C1[C@H]2CCn3c(=O)n(C)c(=O)n3[C@H]2[C@H](O)[C@@H]2O[C@H]12 -0.0014
COC(=O)[C@@H]1CC[C@H](C)[C@@H](c2ccc(Br)cc2)N1C[C@@H](O)CN=[N+]=[N-] 0.687
COC(=O)[C@H](C)NC(=O)CCC1CC(OC(=O)NCCc2ccc(F)cc2)CC2(CCCC(COC(=O)NCc3ccccc3)O2)O1 (some centres not stated) 1.61
O=C1C[C@H](c2ccccc2)[C@H](c2ccc(Br)cc2)O1 -0.78
COc1ccc(O[C@H]2C=C[C@@H](c3ccccc3)O[C@@H]2COC(=O)CCC(C)=NOC[C@@H](O)COCc2ccco2)cc1 0.838
O=C1[C@H]2[C@H]3[C@H](O)[C@H](O)CC(=NOCc4ccccc4)[C@@H]3CC[C@H]2C(=O)N1c1cccc(Oc2ccccc2)c1 -0.441
O=C1[C@H]2[C@H]3[C@H](O)[C@H](O)CC(=NOC[C@@H](O)COCc4ccco4)[C@@H]3CC[C@H]2C(=O)N1Cc1ccc2c(c1)OCO2 -0.196
CCOC(=O)[C@H](CC(C)C)NC(=O)CCC1CC(OC(=O)NCc2ccc3c(c2)OCO3)CC2(CCCC(COC(=O)NCc3ccccc3)O2)O1 (some centres not stated) 1.61
